Results published in PubChem BioAssay AID463190 (Sanford-Burnham Center for Chemical Genomics, 2010).
In all, about 330,000 compounds went through this assay and about 7,300 (2.2%) were called active.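 Rule for the calls: active = inhibition of at least 40%; inactive = the rest.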 Only a selection was taken, and actives are over-represented in it overall.

Test: growth inhibitors of tim10-1 mutant yeast, primary screen, luminescence, uHTS (AID 463190);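 note: mutant grown at 25 °C; 0% = DMSO wells with yeast and 100% = wells holding no yeast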
Conditions: S. cerevisiae tim10-1 ts strain growth, BacTiter-Glo, 24 h; at 20 µM; hits give high values

Structure (SMILES) | inhibition
COC(=O)NC1(C(F)(F)F)NC(=O)N(C2CCCCC2)C1=O (stereo unspecified) | -0.477% (inactive)
Cc1ccc(S(=O)(=O)N2CCN=C2SCc2c(F)cccc2Cl)cc1 | -8.21% (inactive)
O=[N+]([O-])c1ccc(S(=O)(=O)Nc2cccc(-c3ccc(N4CCCC4)nn3)c2)cc1 | 11.6% (inactive)
O=C(/C(=C/c1cccc(Cl)c1)c1nc2ccccc2[nH]1)c1ccccc1 | 43.5% (active)
N/C(=N\OC(=O)CC1CCCCC1)c1ccccc1 | 49.3% (active)
CCOc1ccc(-c2cc(C(=O)N/N=C/c3ccc(O)cc3)c3ccccc3n2)cc1 | 6.2% (inactive)
Cn1cccc1C(C#N)c1ccccc1C#N (stereo unspecified) | 10.1% (inactive)
CCOc1ccccc1N(CC(=O)NC1CCCCC1)C(=O)CCCC(=O)Nc1ccccn1 | 10.6% (inactive)
O=C(O)C1CCN(c2ccc([N+](=O)[O-])cc2[N+](=O)[O-])CC1 | 4.89% (inactive)
CCCCCCCNC(=O)C1(CC2CC(c3cccc(Br)c3)=NO2)CCN(C(=O)c2cc(OCC)c(OCC)c(OCC)c2)CC1 (stereo unspecified) | -4.27% (inactive)
C=CCOc1ccc(/C=N/n2cncn2)cc1OC | 6.25% (inactive)
O=C(CCCC(=O)N(CC(=O)NC1CCCC1)Cc1ccccc1Cl)Nc1ccccn1 | 14.9% (inactive)
O=C(NC(=S)NC1CCCCC1)c1ccc(Cl)cc1 | 34.7% (inactive)
CN(C)CCN(C(=O)C1CCCCC1)c1nc2cc3c(cc2s1)OCO3 | 16.1% (inactive)
COc1ccccc1-c1cnn2c(N3CCOCC3)cc(C)nc12 | 4.69% (inactive)
COc1ccc(C(=O)OCC(=O)c2ccc(Cl)s2)c(OC)c1OC | 6.36% (inactive)
CCOc1ccc(NC(=O)CN(C)C(=O)c2c(C)noc2C)cc1OCC | -5.08% (inactive)
CN1CCC(CN)(N2CCN(c3ccccc3)CC2)CC1 | 16.4% (inactive)
CN(C)CCCN(C(=O)c1ccc(S(=O)(=O)N2CCCCCC2)cc1)c1nc2cc3c(cc2s1)OCCO3 | 27.4% (inactive)
CCOc1ccc(C(C)C)cc1S(=O)(=O)n1nc(C)cc1C | 36.6% (inactive)
CC1=C(C(N)=O)C(c2ccc3c(c2)OCO3)n2nc(-c3cccc(C)c3)nc2N1 (stereo unspecified) | 0.453% (inactive)

Structure (SMILES) | inhibition
CCCN=C1N(C)C[C@@H]2[C@@H]3C(=O)N(Cc4ccccc4)C(=O)[C@@H]3[C@](C)(C(=O)OC)N12 | 0.857% (inactive)
CCn1nccc1C(=O)Nc1ccc(S(=O)(=O)NC23CC4CC(CC(C4)C2)C3)cc1 | 26.7% (inactive)
CS(=O)(=O)N(CC(=O)Nc1ccc(Cl)c(Cl)c1)C1CCCCC1 | 35.1% (inactive)
O=C(COC(=O)c1cccc(Cl)c1)NC1CCCCCCC1 | 8.83% (inactive)
COc1ccc2nc(NC(=O)[C@@H]3CCCN3C(=O)c3cccs3)sc2c1 | 45.4% (active)
O=[N+]([O-])c1ccc(N/N=C2/CCCCC2c2ccccn2)c([N+](=O)[O-])c1 (stereo unspecified) | 42% (active)
COc1ccccc1OCC(=O)O/N=C(\N)c1ccccn1 | 22.7% (inactive)
Cc1cccc(N=Nc2c(C)[nH]n(-c3ccccc3)c2=O)c1 | 20.1% (inactive)
Cc1ccccc1CC1(CO)CCCN(Cc2ccc3c(c2)OCCO3)C1 (stereo unspecified) | 8.67% (inactive)
O=C(NN1CCOCC1)c1cccc(F)c1 | -9.56% (inactive)
C=CCNC(=O)CC12CC3CC(C1)CC(CC(=O)NCC=C)(C3)C2 | 9.8% (inactive)
c1ccc(-c2nc(NCc3ccco3)c3ccccc3n2)cc1 | 51.3% (active)
Cc1cc(C)cc(NC(=O)C2CCCN(S(=O)(=O)c3ccc4[nH]c(=O)ccc4c3)C2)c1 (stereo unspecified) | -13.6% (inactive)
COc1cc(SC)ccc1C(=O)N(Cc1ccccc1)c1ccccc1 | 26.9% (inactive)
Cc1ccccc1C1=N/C(=C/c2cccnc2)C(=O)O1 | 31.3% (inactive)
Cn1cc(/C=C/C(=O)N2CCCC(C(=O)c3ccc(C(F)(F)F)cc3)C2)cn1 (stereo unspecified) | 24.9% (inactive)
COc1ccc(Cn2c(-c3ccc(Cl)cc3)c[n+]3ccccc23)cc1 | 48.6% (active)
CCOc1cccc(-c2nnc(SCC(=O)NC3CC3)n2C)c1 | 6.04% (inactive)
CCOC(=O)c1ccccc1CN1C(=O)c2ccccc2S1(=O)=O | 43.5% (active)
COC(=O)C1CCN(C(=O)c2ccc3oc(Cc4ccc(Cl)cc4)nc3c2)CC1 | 14.5% (inactive)
Cc1ccc(CNC(=O)C2(C(F)(F)F)C/C(=C\Cc3ccccc3)CCCO2)o1 (stereo unspecified) | 29.8% (inactive)

Structure (SMILES) | inhibition
O=C(COc1ccccc1Cl)N1N=C(c2cccs2)CC1c1ccco1 (stereo unspecified) | 40.8% (active)
N/C(=N\OC(=O)CCn1cccc(C(F)(F)F)c1=O)c1ccc(OC(F)(F)F)cc1 | -0.346% (inactive)
O=C(O)c1cccnc1NC1CCCC1 | -10.6% (inactive)
CN(C)CCN(C(=O)C1=COCCO1)c1nc2ccc(Cl)cc2s1 | 66.5% (active)
COc1ccccc1C(=O)NCCn1cc(SCC(=O)NCc2ccco2)c2ccccc21 | 29.1% (inactive)
O=C(CC(O)(C(F)(F)F)C(F)(F)F)Nc1ccc(Cl)c(Cl)c1 | 85.2% (active)
C[n+]1ccc(/C=C/c2c[nH]c3ccccc23)cc1 | 10.5% (inactive)
O=C1NC[C@@H](c2ccccc2)OC(=O)[C@H](Cc2ccc(F)cc2)CC/C=C/C[C@H]1CC(=O)N(CCO)Cc1ccccc1 | 3% (inactive)
Nc1c(N(CCO)C(=O)C2CCCCC2)c(=O)[nH]c(=O)n1Cc1ccccc1 | 15.1% (inactive)
Cc1cc(OCCCC(=O)NCCN2C(=O)S/C(=C\c3cccnc3)C2=O)ccc1Cl | 19.9% (inactive)
COc1ccc(C2=NN(C(C)=O)C(c3ccccc3)C2)cc1 (stereo unspecified) | 19.4% (inactive)
COC(=O)c1ccccc1NS(=O)(=O)c1ccc2[nH]c(=O)[nH]c2c1 | 5.53% (inactive)
COC(=O)c1ccc(CNC(=O)C2CCC(=O)N(Cc3cccc(F)c3)C2)cc1 (stereo unspecified) | -22.8% (inactive)
COc1ccc(-c2c(C#Cc3ccsc3)c3cc(-c4ccc(CN5CCOCC5)cc4)ccc3n2C)cc1 | 15.1% (inactive)
Oc1ccccc1CN1CCN(C(c2ccccc2)c2ccccc2)CC1 | 24.4% (inactive)
COc1ccc(C(=O)OCC(=O)c2cc(C)n(CC3CCCO3)c2C)cc1[N+](=O)[O-] (stereo unspecified) | 44.5% (active)
N#C/C(=C\c1cccnc1)C(=O)Nc1ccc(SC(F)F)cc1 | 52.5% (active)
CCC(C)NCCOCCOc1ccc(Br)cc1C (stereo unspecified) | -4.38% (inactive)
Cc1cccc(C(=O)N2CCc3c([nH]c4ccccc34)C2CC(C)C)n1 (stereo unspecified) | 10.6% (inactive)
